Source: PubChem (National Center for Advancing Translational Sciences (NCATS))
An excerpt weighted towards active compounds, which were near 21% of everything screened.
Sm TGR inh: qHTS Assay for the Inhibitors of Schistosoma Mansoni Peroxiredoxins. Schistosoma mansoni thioredoxin glutathione reductase (TGR), Q962Y6. purified TGR, DTNB reduction, TNB absorbance 405 nm. Potency, µM (doses to about 114 µM), hits mostly inhibitors. 360,000 compounds, 3% hits. AID 485364, 2010; also: nearly all actives have a fitted effect of over 60% in size
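First, TGR (20 nM dispensed) and NADPH were mixed with compound. Second, a 15 min room-temperature incubation followed. Third, further NADPH and then DTNB were added to start the reaction. Finally, TNB absorbance was monitored kinetically.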
NS1 function inh: qHTS Assay for Inhibitors of Influenza NS1 Protein Function; Potency, µM (titrated, usually from 46.1 µM); 270,000 compounds, 0.4% hits; calls by dose curve; also: actives are rising curves; nearly all actives have a fitted effect of over 50% in size
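In this qHTS, NS1 from influenza A is expressed in budding yeast, where it slows growth. Cells are switched from glucose to 2% galactose medium (pH 6.0, -URA), treated with compound, and growth recovery is read at OD600.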
Shiga toxin inh: A qHTS for Small Molecule Inhibitors of Shiga Toxin; Vero cells, Shiga toxin protein synthesis inhibition reporter; inhibition, % at 38.7 µM; 290,000 compounds, 9.2% hits; in the data active = inhibition mostly above about 28%, no sharp cut-off; inactive = mostly below about 43%
CHX counter: Cycloheximide Counterscreen for Small Molecule Inhibitors of Shiga Toxin; cell reporter, cycloheximide protein synthesis inhibition counterscreen; max response, %; 300,000 compounds, 12% hits; in the data active = max response mostly above about 13%, no sharp cut-off; inactive = mostly below about 14%; also: read at 38.3 µM for the half of the compounds with a filed dose
Pf growth 96h: Primary qHTS for delayed death inhibitors of the malarial parasite plastid, 96 hour incubation. P. falciparum luciferase reporter growth, 96 h. Potency, µM (top dose mostly 28.7 µM), most hits filed as inhibitors. 320,000 compounds, 6.9% hits. AID 504834, 2011
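Luminescence readout: decreased luciferase signal marks inhibited growth of reporter-expressing P. falciparum in infected red cells (2% hematocrit, 0.05% parasitemia final), exposed to compound two generations (96 h, 37 C, 5% CO2).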
Pf growth 48h: Primary qHTS for delayed death inhibitors of the malarial parasite plastid, 48 hour incubation. Potency, µM (doses to about 28.7 µM), actives largely listed as inhibitors. 310,000 compounds, 5.9% hits. P. falciparum luciferase growth in erythrocytes, 48 h. AID 504832, 2011
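Firefly luciferase activity from engineered P. falciparum reports growth; inhibitors lower the luminescent signal. Cultures contained 2% hematocrit erythrocytes at 0.1% final parasitemia.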
Of the large screens only hits and unclear results are named; the others gave an inactive call. Unless noted, calls follow the shape of the dose curve; as a rule, active = well fitted curve in the direction sought with a large enough effect; inconclusive = small, poorly fitted or top-dose-only effect, or another doubt; inactive = no such curve, though single readings can be large; an effect the other way counts as inactive or inconclusive.

Cc1cc(C)n(-c2ccc(C(=O)C(C#N)c3nc4ccccc4n3C)cc2)n1 (stereo not drawn)	Pf growth 96h 9.3µM
O=C(CNc1cccc(C(F)(F)F)c1)Nc1cccc(S(=O)(=O)N2CCCC2)c1	Pf growth 96h inconclusive, Pf growth 48h inconclusive (no result: NS1 function inh, Shiga toxin inh, CHX counter)
O=C(COC(=O)c1c(Cl)cccc1Cl)NC1CCCCC1	none
Cc1ccccc1OCC1Cc2c(nc(N)c(C#N)c2N)O1 (stereo not drawn)	Shiga toxin inh 58, CHX counter 29
Cc1cc(C)nc(SCc2nnc(SCC(=O)N3CCOCC3)o2)n1	Pf growth 96h 7.4µM
COc1cccc(NC(=O)C2CCCN2S(=O)(=O)c2ccc3nc(-c4ccccc4)[nH]c3c2)c1 (stereo not drawn)	none (no result: NS1 function inh, Shiga toxin inh, CHX counter, Pf growth 96h, Pf growth 48h)
O=C1N(c2ccccc2C(F)(F)F)O[C@]1(c1ccccc1)C1CCCC1	Pf growth 96h 1.3µM, Pf growth 48h 1.7µM (no result: NS1 function inh, Shiga toxin inh, CHX counter)
COc1ccc(Cl)cc1NC(=O)CN1c2ccccc2S(=O)(=O)c2ccccc21	none (no result: NS1 function inh, Shiga toxin inh, CHX counter, Pf growth 96h, Pf growth 48h)
O=C(c1ccccc1Cl)N1c2ncnn2C2(CCCCC2)[C@@H]2CCCC[C@@H]21	none (no result: NS1 function inh, Shiga toxin inh, CHX counter, Pf growth 96h, Pf growth 48h)
COc1ccc(NC(=O)C(c2ccc(OC)cc2)N(C)C(=O)CC2NC(=O)NC2=O)cc1 (stereo not drawn)	Pf growth 96h 11.7µM
Cc1cc(C)c(NC(=O)CNC(=O)CSc2nnc(N)s2)c(C)c1	none (no result: NS1 function inh, Shiga toxin inh, CHX counter)
CCC(C)NC(=O)c1ccccc1NC(=O)COc1ccc(OC)cc1 (stereo not drawn)	Pf growth 48h inconclusive (no result: Pf growth 96h)
O=C(NC1CC1)C1CC(=O)N(c2cccc(Cl)c2)C1 (stereo not drawn)	Sm TGR inh 7.08µM, Pf growth 96h inconclusive, Pf growth 48h 10.4µM
Cc1cccc(OCC(=O)N/N=C/c2ccc3c(c2)OCO3)c1	none
O=C(Nc1ccc2c(c1)OCCO2)C1CCCN1C(=O)Nc1ccc(F)cc1 (stereo not drawn)	CHX counter 12
Cc1ccc(SCC(=O)Nc2cccc(C)c2)cc1	CHX counter 19, Pf growth 96h inconclusive
Cc1ccccc1OCC(O)Cn1c(SC(C)C)nc2c1c(=O)[nH]c(=O)n2C (stereo not drawn)	Pf growth 96h 10µM, Pf growth 48h inconclusive
CN(C)/C=C/C(=O)c1ccc2noc(-c3ccccc3)c2c1	none
CC(C)CN(C(=O)CN1CCN(c2ccc(O)cc2)CC1)c1c(N)n(CC(C)C)c(=O)[nH]c1=O	Pf growth 96h inconclusive
CC1CCc2sc(C(=O)NNC(=O)c3ccncc3)cc2C1 (stereo not drawn)	none (no result: NS1 function inh, Shiga toxin inh, CHX counter)
COc1ccc(CCNC(=O)C2CCN(S(=O)(=O)c3ccc(C)cc3)CC2)cc1	NS1 function inh inconclusive, Pf growth 96h inconclusive, Pf growth 48h inconclusive
Nc1ncnc2c1ncn2[C@H]1O[C@@H](CO)[C@@H](O)[C@H]1N	none (no result: Sm TGR inh, Shiga toxin inh, CHX counter, Pf growth 96h, Pf growth 48h)
COc1ccc2sc3ccccc3c(=O)c2c1	Shiga toxin inh 81, CHX counter 44
COc1ccc(-c2[nH]ncc2/C=N\NC(=O)c2cccs2)cc1OC	Shiga toxin inh 87, CHX counter 36
CCOC(=O)C1CCN(C(=O)CCc2ccccc2)CC1	Sm TGR inh 89.1µM
CCOC(=O)c1c(C)[nH]c(C)c1S(=O)(=O)N1CCN(c2ccc([N+](=O)[O-])cc2)CC1	none
C(=C(c1ccccc1)c1ccccc1)c1ccccn1	Pf growth 96h inconclusive, Pf growth 48h inconclusive (no result: NS1 function inh, Shiga toxin inh, CHX counter)
COc1ccc(Cl)cc1NC(=O)CCc1nc(-c2ccccc2F)no1	none
CC(C)c1nnc(NC(=O)C2CCCCC2)s1	NS1 function inh inconclusive, Shiga toxin inh 20, CHX counter 13
Cc1ccc(S(=O)(=O)c2nc(S(C)(=O)=O)sc2NCC2CCCO2)cc1 (stereo not drawn)	Pf growth 96h inconclusive, Pf growth 48h inconclusive
CCCC(=O)Nc1nc(C(=O)OCC)cs1	CHX counter 18
Cn1cc(C(=O)NCCc2ccc(Cl)cc2)c(=O)c2cc(S(=O)(=O)N3CCCCC3)ccc21	none (no result: NS1 function inh, Shiga toxin inh, CHX counter, Pf growth 96h, Pf growth 48h)
COc1ccc(-c2noc(CN(C(=O)c3ccc4c(c3)OCO4)C(C)C)n2)cc1OC	Pf growth 48h inconclusive (no result: NS1 function inh, Shiga toxin inh, CHX counter)
COc1cc(/C=N/NC(=O)c2cccnc2)ccc1OCC(=O)Nc1ccc(C)cc1	Sm TGR inh inconclusive, CHX counter 21
CCN(CC)CC(=O)N1CCCC(C(=O)c2ccccc2OC)C1 (stereo not drawn)	Pf growth 96h inconclusive
CCC(=O)Nc1cc(C(=O)OCC(=O)c2ccccc2)ccc1C	Shiga toxin inh active, CHX counter 53.1
Cc1cccc(-c2c3c(=O)n(C)c(=O)n(C)c3cn2CC2CCCO2)c1 (stereo not drawn)	Sm TGR inh 35.5µM
Cc1ccc(C)c(N(C(=O)Cc2cccs2)C(C(=O)NC2CCCC2)c2ccc(C)o2)c1 (stereo not drawn)	Pf growth 48h inconclusive
CCCCSc1ncc(C(=O)OCC)c(N)n1	Shiga toxin inh 68, CHX counter 46, Pf growth 96h inconclusive
COc1ccccc1Oc1ccc2c(c1)C(=O)N(c1cccc(O)c1)C2=O	Shiga toxin inh 38.4, CHX counter 27.8, Pf growth 48h 2.62µM
CCc1ccc(C(=O)CN2CCSC2=N)cc1	Shiga toxin inh 71, CHX counter 83
CNC(=O)c1cccc(N2CCCC2=O)c1	none
COc1ccc(C2C(C(=O)Nc3cccnc3)=C(C)Nc3nc(-c4ccccc4)nn32)cc1OC (stereo not drawn)	none (no result: NS1 function inh, Shiga toxin inh, CHX counter, Pf growth 96h, Pf growth 48h)
CCOc1ccccc1CN1CCNC(=O)C1CC(=O)NCc1nccn1CC (stereo not drawn)	none
COc1cc(NC(=O)COc2ccc(Cl)cc2)ccc1-c1cc2ccccc2oc1=O	NS1 function inh inconclusive, Pf growth 96h 4.1µM, Pf growth 48h inconclusive
CN(C(=O)COC(=O)c1ccc[nH]c1=O)C1CCCCC1	none (no result: NS1 function inh)
Cc1ccc(Cl)cc1N1CCN(Cc2cc3c(cc2O)CCC3)CC1	Pf growth 96h 0.15µM (no result: Pf growth 48h)
O=C1C(=O)N(Cc2ccncc2)C(c2cccc(O)c2)/C1=C(\O)c1ccc2c(c1)OCCO2 (stereo not drawn)	Shiga toxin inh 78, CHX counter 32
CCCS(=O)(=O)N1CC(=O)N(c2ccc(C)c(Cl)c2)C(C)(C(=O)NC2CCCCCC2)C1 (stereo not drawn)	none (no result: NS1 function inh, Shiga toxin inh, CHX counter, Pf growth 96h, Pf growth 48h)
Cc1nc(C)c(C(=O)Nc2ccccc2)s1	none
CC1CCCN(S(=O)(=O)c2cc(C(=O)NCc3ccccc3Cl)n(C)c2)C1 (stereo not drawn)	none (no result: NS1 function inh, Shiga toxin inh, CHX counter, Pf growth 96h, Pf growth 48h)
O=C(c1ccccc1Cc1ccccc1)N1CCN(S(=O)(=O)c2ccccc2F)CC1	Pf growth 96h 13µM, Pf growth 48h 12µM (no result: NS1 function inh, Shiga toxin inh, CHX counter)
COc1ccc(C(=O)Nc2nccs2)cc1OC	CHX counter 28 (no result: Pf growth 96h)
COc1ccc(N2C(=O)C3C(C2=O)C(C(=O)c2ccc(Cl)cc2)N2CCCC32)cc1 (stereo not drawn)	Sm TGR inh 25µM, Shiga toxin inh 90, CHX counter 34, Pf growth 96h inconclusive, Pf growth 48h inconclusive
CC(C)COc1ccc(C(=O)N(Cc2cccc(F)c2)C2CCS(=O)(=O)C2)cc1 (stereo not drawn)	none (no result: NS1 function inh, Shiga toxin inh, CHX counter, Pf growth 96h, Pf growth 48h)
